Source: PubChem (National Center for Advancing Translational Sciences (NCATS))
In the library only some 11% were active in any assay of this set; here they are far more common.
JMJD2A Tudor – inhibitors of human JMJD2A Tudor domain. AlphaScreen JMJD2A-Tudor / H3K4me3 peptide binding. Potency, µM (series often up to 114 µM), for the others: at the top dose activity change, negative = inhibition, hits mostly inhibitors. actives 4.4% (n = 390,000). AID 504339; also: % is scaled to controls: 0 for no effect and ±100 for the full control effect; nearly all actives have a fitted effect of over 50% in size
L3MBTL1 inh – blocks human L3MBTL1; AlphaScreen L3MBTL1–H3K9me1 peptide binding; AID 485360; actives 0.66% (n = 230,000); Potency, µM (titrated, usually from 57.1 µM), for the others: top-dose activity, negative = inhibition, usual class: inhibitors; Q9Y468; also: % is scaled to controls: 0 for no effect and ±100 for the full control effect; nearly all actives have a fitted effect of over 60% in size
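Displacement of a biotinylated histone H3(1-15) peptide monomethylated at Lys9 (75 nM) from L3MBTL1 (50 nM) was measured by AlphaScreen after a 30 min room-temperature compound incubation; cefsulodin titration served as intraplate control.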
BAZ2B block – blocks human BAZ2B; AID 504333; Potency, µM (top dose mostly 114 µM), for inactives: at the highest dose activity change, negative = inhibition, most hits filed as inhibitors; actives 4.4% (n = 360,000); AlphaScreen BAZ2B-H3K14Ac peptide displacement; also: % is scaled to controls: 0 for no effect and ±100 for the full control effect; nearly all actives have a fitted effect of over 60% in size
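Multi-concentration screen (max 110 uM) measuring displacement of acetylated histone H3 peptide from BAZ2B by AlphaScreen, using 50 nM protein, 50 nM peptide and 10 ug/mL streptavidin donor plus Ni-chelate acceptor beads.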
HP1b chromo inh – HP1-beta chromodomain-methylated histone interaction inhibition. actives 0.56% (n = 390,000). Potency, µM (doses to about 114 µM), for the others: at the highest dose activity change, negative = inhibition, hits mostly inhibitors. P83916. AlphaScreen HP1-beta / biotin-H3K9me3 peptide binding. AID 540317; also: nearly all actives have a fitted effect of over 70% in size
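Compound inhibition of the preformed complex between 50 nM HP1-beta and 50 nM biotinylated H3K9me3 peptide was read by AlphaScreen. Buffer was PBS pH 7.4 with 0.01% Tween-20. Incubations ran 30 min at room temperature, with 10 ug/mL donor/acceptor beads.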
G9a inh – inhibitors of human histone lysine methyltransferase G9a; Potency, µM (series often up to 102 µM), for the others: top-dose activity, negative = inhibition, hits mostly inhibitors; G9a H3K9 monomethylation, AlphaScreen, 2 h; actives 8.8% (n = 350,000); also: % is scaled to controls: 0 for no effect and ±100 for the full control effect; nearly all actives have a fitted effect of over 75% in size
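G9a (20 nM) preincubated 15 min RT with compounds, then 500 nM biotinylated H3K9 peptide and 20 uM SAM added; 2 h RT reaction. Monomethyl-H3K9 product detected by AlphaScreen with anti-H3K9me1 antibody, streptavidin donor and anti-rabbit IgG acceptor beads.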
Starred values were filed as active, the others as inactive; ? = inconclusive; · = no result shown; [ ] = dose if it differs, or a comment. Calls follow the shape of the dose curve; as a rule, active = well fitted inhibition curve with a large enough effect; inconclusive = small, poorly fitted or top-dose-only effect; inactive = no such curve, though single readings can be large or run the other way. Potency is read from the fitted curve at half-maximal effect.

SMILES	JMJD2A Tudor	L3MBTL1 inh	BAZ2B block	HP1b chromo inh	G9a inh
Cc1cc(-c2n[nH]c(=S)n2-c2ccccc2C)cs1	35µM*	1%	-4%	20%	1.3µM*
CCOC(=O)CCc1c(C)nc(SCc2ccc(C(=O)O)cc2)c(C#N)c1C	-5%	1%	2%	43%	25%
Cc1cc(C)c(C(=O)CSc2nnc(C)c(=O)[nH]2)cc1C	-5%	22%	-14%	31%	40µM*
COc1ccccc1C(=O)N(Cc1ccco1)Cc1ccccc1F	-31%	·	?	-3%	-23%[59 µM]
Cc1ccc(CNC(=O)c2ccc(Cn3nc(C)c(Cl)c3C)o2)cc1	?	-1%	50µM*	25%	?
NC(=S)NN=C(c1ccccc1)c1ccccc1	?	·	-32%	-1%	40µM*
CCN(CC)CCn1c2c(c(SCC(=O)Nc3ccc4c(c3)OCO4)nc1=O)CCC2	3%	0%	-18%	18%	35µM*
CCOC(=O)COc1ccc2ccccc2c1/C=C/[N+](=O)[O-]	-14%	2%	-31%	7%	18µM*
CC(=O)Sc1nc(-c2ccccc2)[nH]c1S(=O)(=O)c1ccc(C)cc1	13µM*	-1%	?	?	2.2µM*
C=CC(=O)Nc1ccc(N(C)c2ccnc(Nc3ccc(N4CCN(C)CC4)cc3)n2)cc1	35µM*	?	·	?	·
CC(=O)Nc1ccc(NC(=O)c2ccc(-c3ccc([N+](=O)[O-])cc3)o2)cc1	-10%	·	-11%	11%	·
O=C(O)c1cccc2c1C(=O)c1ccccc1C2=O	-7%	41%	·	51%	?
CCn1cc(C(=O)NCCN(CC(C)C)CC(C)C)c(=O)c2cc(S(=O)(=O)N(C)C3CCCCC3)ccc21	-12%	·	·	22%	-5%[59 µM]
Cc1ccc(OCC(O)CN2CC3(C)CC2CC(C)(C)C3)cc1 (centres undefined)	1.1µM*	8%	?	?	20µM*
Cc1c(Cl)c([N+](=O)[O-])nn1CCCC(=O)NC1CCCCC1	5%	·	1%	40%	-4%
Cc1ccc(NC(=O)CSc2ncn[nH]2)cc1C	?	·	?	-4%	0%[59 µM]
Cc1ccccc1OCC(=O)NCC(=O)OC(c1ccccc1)c1ccccc1	-2%[57.1 µM]	·	·	19%[57 µM]	·
NS(=O)(=O)c1ccc(CCNC(=O)CSc2ccccc2)cc1	-4%[11.4 µM]	8%	10%	41%	8%
CCc1cccc(OCC(=O)Nc2cc(Cl)ccc2-n2cncn2)c1	-4%	2%	6%	43%	2%[12.7 µM]
COC(=O)c1ccc(N2C(=O)CC(N3CCOCC3)C2=O)cc1 (centres undefined)	-9%	-1%	11%	32%	79µM*
O=C(NC(=S)NNC(=O)c1ccco1)c1ccc(F)cc1	0%	·	1%	55%	13µM*
Cc1cc(-c2nnc(CCC(=O)NC(C)c3ccc(F)cc3)o2)no1 (centres undefined)	-6%	4%	1%	44%	6%[0.501 µM]
Cn1cc([N+](=O)[O-])c(C(=O)Nc2ccc3nc(-c4ccccc4)[nH]c3c2)n1	-28%	0%	-32%	7%	?
Oc1cc(O)cc(/C=C/c2ccc(O)c(O)c2)c1	45µM*	?	?	16µM*	0.67µM*
Cc1cc(NC(=O)NC2(C(F)(F)F)Oc3ccc(Cl)cc3O2)no1 (centres undefined)	?	41%	-3%	-8%	7.9µM*
SMILES	JMJD2A Tudor	L3MBTL1 inh	BAZ2B block	HP1b chromo inh	G9a inh
CN(C)c1ccc(C2C3=C(CCCC3=O)OC3=C2C(=O)CCC3)cc1	?	-11%	-38%	-7%	?
Cc1ccc(-n2ccnc2SCC(=O)N(CC(C)C)C2CCS(=O)(=O)C2)c(C)c1 (centres undefined)	20µM*	-4%	-30%	-18%	·
COc1ccc(-c2cc(-c3nc4ccccn4c3NCc3ccccc3)ccc2OC)cc1	32µM*	?	·	?	·
CCOc1cc(CNc2cccc3[nH]c(C)nc23)ccc1OC	?	·	?	11%	50µM*
CCC(C)c1ccc(OCCCCN2CCOCC2)cc1 (centres undefined)	35µM*	·	50µM*	?	10µM*
Cc1ccc(Cl)cc1NC(=O)NCc1cccnc1	7%	·	-1%	32%	·
CCOc1ccc(C(=O)Nc2ccc3c(c2)CCCN3S(=O)(=O)c2ccc(C)cc2)cc1	-1%	·	-13%	24%	2%[12.7 µM]
COc1ccccc1NC(=O)c1sc2nc3c(cc2c1N)CCCCCC3	3%	·	1%	33%	-5%[59 µM]
COc1ccc(C2=NC(C)(C)N(CC(=O)Nc3cccc(C)c3)C2=O)cc1	-3%	·	-21%	46%	16%[59 µM]
CC(/C=C/c1ccco1)=N\NC(=O)c1cccnc1	-24%	·	-7%	10%	50µM*
CCOCCCNCC(=O)N1CCN(S(=O)(=O)c2ccc(C)cc2)CC1	4µM*	3%	79µM*	-38%	4.5µM*
Cc1c(CCOC(=O)c2cc([N+](=O)[O-])cc([N+](=O)[O-])c2)sc[n+]1CC(=O)c1ccc(Br)cc1	?	?	50µM*	-34%	2.5µM*
CCn1c(C)c(C(C)=O)c(N2CCN(c3ccc(OC)cc3)CC2)nc1=S	-31%	-20%	?	-4%	35µM*
O=S(=O)(c1ccc(NC(=S)Nc2ccc3c(c2)OCO3)cc1)N1CCOCC1	-29%	-4%	-7%	-24%	?
O=[N+]([O-])c1cccc(N/N=C/c2ccc(N3CCOCC3)cc2)c1	35µM*	·	18µM*	40µM*	40µM*
Cc1ccccc1C(=O)NC(CC(C)C)C(=O)NN1C(=O)c2ccccc2C1=O (centres undefined)	-1%	3%[11.4 µM]	-9%	9%	10%
Cc1ccc(Nc2nc(N)nc(CSC(=S)N3CCN(c4ccccc4)CC3)n2)cc1	?	?	?	-13%	35µM*
CC(C)(C)OC(=O)N/N=C/c1cccc([N+](=O)[O-])c1	-1%	·	·	26%	50µM*
Nc1scc2c(C(=O)O)nn(-c3ccccc3)c(=O)c12	79µM*	-12%	?	-1%	-24%[0.501 µM]
Oc1cccc2c(NC(=S)Nc3ccc(OC(F)F)cc3)cccc12	?	-14%	45µM*	?	45µM*
COC(=O)c1ccc2c(=O)[nH]c(CSc3nc(-c4ccc(F)cc4)cs3)nc2c1	-6%	-8%	-6%	6%	?
COc1cccc(CN2CCN(C(=O)c3ccco3)CC2)c1OC	5.6µM*	·	·	45µM*	·
CC1=Nn2c(nnc2-c2ccccn2)SC1	22µM*	-5%	50µM*	32%	-21%[12.7 µM]
COc1ccc(S(=O)(=O)N2CCN(Cc3cc(OC)c(OC)c(OC)c3)CC2)cc1	3.2µM*	45%	?	?	·
CC(C)(C)N1C(=O)c2ccc(C(=O)Nc3cc(C(=O)O)cc(C(=O)O)c3)cc2C1=O	2%	3%[2.29 µM]	-6%	21%	10%[0.501 µM]
Cc1sc(NC(=O)CCCC(=O)O)c(C(N)=O)c1-c1ccccc1	-23%	·	0%	-33%	25µM*
COc1cc(OC)c2c(c1)C(=O)OC2c1cc(OC)c(OC)cc1C (centres undefined)	-13%	·	·	10%	·
